Test [1] can be described thus: High-throughput drug toxicity screening in the BPDCN cell line Gen2.2 (AID 1224824).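 Further: cells exposed to compounds for 48 h before reading.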 The following applies: Gen2.2 BPDCN cells; at 45.8 µM (top of the series) unless noted. In a few lines: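 Seed 500 exponentially growing Gen2.2 cells/well; add compounds by pin tool; incubate 48 h, 37 °C, 5% CO2; add CellTiter-Glo, 15 min RT; read luminescence. % activity vs DMSO (100%) and bortezomib (0%).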

Test [2] can be described thus: High-throughput drug toxicity screening in the BPDCN cell line Cal-1 (AID 1224825). As to conditions: Cal-1 BPDCN cell viability, qHTS; at 45.8 µM (top of the series) unless noted. In a few lines:
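Exponentially growing Cal-1 cells, 500 per well in phenol red-free RPMI with 10% FBS, were exposed to compounds for 48 h at 37 °C, 5% CO2. Viability was read by CellTiter-Glo luminescence and normalised to DMSO (100%) and 9.2 uM bortezomib (0%).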
In general terms: qHTS replaces the single test concentration by a dilution series.

Test [3] in a line: qHTS assay for measurement of the activity of small molecule inhibitors on Zika virus induced Caspase-3 activity in human iPSC derived neural progenitor cells (hNPCs) (AID 1224857; active means well fitted curve in the direction sought with a large enough effect; an effect the other way counts as inactive or inconclusive; further: % of control where 0% means no effect; nearly all actives have a fitted effect of over 65% in size). In a few lines: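 Caspase-3/7 induction by a 6-hour ZIKV infection was quantified with a luminescent Caspase-Glo 3/7 reagent incubated 30 minutes at room temperature. Compounds were preincubated with hNPCs for 1 hour; inhibition was calculated against uninfected and infected control wells.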

Test [4] can be described thus: qHTS assay for measurement of the activity of small molecule inhibitors on Zika virus induced Caspase-3 activity in human astrocytoma cells (AID 1224859; active means well fitted curve in the direction sought with a large enough effect; an effect the other way counts as inactive or inconclusive;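 further: plate controls were ZIKV-infected untreated cells for no effect and uninfected cells for full effect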). In outline:
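In SNB-19 cells plated at 250 cells/well and grown 16-20 h, compounds were applied 1 h before ZIKV (2 FFU/cell). Six hours later caspase-3/7 luminescence was recorded.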

The nature of test [5]: qHTS Screen of the MIPE 4.0 Collection Against Ewings Sarcoma (TC71) (AID 1259253; active means well fitted curve in the direction sought with a large enough effect; an effect the other way counts as inactive or inconclusive; further: potency means the concentration at half of the fitted maximal effect; nearly all actives have a fitted effect of over 40% in size). In outline:
(§1)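 Compound titrations go onto adherent log-phase cells 4 h after seeding, incubate 48 h at 37C, then CellTiter-Glo luminescence reports viability relative to DMSO and cell-free controls.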

Test [6] in a line: qHTS Screen of the MIPE 4.0 Collection Against Ewings Sarcoma (EW8) (AID 1259255; active means well fitted curve in the direction sought with a large enough effect; an effect the other way counts as inactive or inconclusive; further: potency means the concentration at half of the fitted maximal effect; nearly all actives have a fitted effect of over 35% in size). In outline:
as §1

Test [7] can be described thus: qHTS Screen of the MIPE 4.0 Collection Against Ewings Sarcoma (TC32) (AID 1259256; active means well fitted curve in the direction sought with a large enough effect; an effect the other way counts as inactive or inconclusive; further: potency means the concentration at half of the fitted maximal effect; nearly all actives have a fitted effect of over 45% in size). In outline: as §1
Test [8] in a line: Identifying Small Molecule Inhibitors of Pancreatic Cancer Stem Cells (SN12C, Spheroid) (AID 1259360; active means well fitted curve in the direction sought with a large enough effect; an effect the other way counts as inactive or inconclusive;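 further: 100% = DMSO-treated cells and 0% = wells without cells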). The following applies: Potency: SN12C spheroid viability. In outline:
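After a 4 h attachment period, compounds were pinned into wells and cultures held 48 h under standard incubator conditions. Viability was then measured as CellTiter-Glo luminescence following 10 min at room temperature.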

Test [9] in a line: qHTS profiling of the MIPE4 collection as inhibitors of Plasmodium falciparum (DD2) proliferation (AID 743345). As to conditions: P. falciparum Dd2 in erythrocytes, SYBR Green DNA, 72 h; at 28.5 µM (top of the series) unless noted. In outline:
(§2)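 Erythrocytes infected with P. falciparum (0.3% parasitemia, 2.5% hematocrit) incubated with compounds 72 h at 37 C, 5% CO2. Lysis with saponin/Triton buffer containing SYBR Green I, overnight at room temperature in the dark; DNA fluorescence (485/535 nm) normalised to 0.29 uM artemisinin and DMSO.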

Test [10] can be described thus: qHTS profiling of the MIPE4 collection as inhibitors of Plasmodium falciparum (HB3) proliferation (AID 743347).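 Further: plate controls were DMSO vehicle wells for no effect and artemisinin wells for full effect.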 The following applies: P. falciparum HB3 in erythrocytes, SYBR Green DNA, 72 h; at 28.5 µM (top of the series) unless noted. In a few lines:
as §2

Test [11] is described as follows: qHTS Screen of the MIPE 4.0 Collection Against Ewings Sarcoma (RDES) (AID 1259252; active means well fitted curve in the direction sought with a large enough effect; an effect the other way counts as inactive or inconclusive; further: nearly all actives have a fitted effect of over 35% in size; further: potency means the concentration at half of the fitted maximal effect). In outline: as §1
The nature of test [12]: qHTS profiling of the MIPE4 collection as inhibitors of Plasmodium falciparum (3D7) proliferation (AID 743344).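 Further: scaled between DMSO vehicle wells and 0.29 µM artemisinin as full inhibition.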 The following applies: P. falciparum 3D7 in erythrocytes, SYBR Green DNA fluorescence, 72 h; at 28.5 µM (top of the series) unless noted. In outline:
as §2

Test [13] in a line: qHTS profiling of the MIPE4 collection as inhibitors of Plasmodium falciparum (DD2) proliferation (Rep 2) (AID 743346). The following applies: P. falciparum Dd2 in erythrocytes, SYBR Green DNA, 72 h; at 28.5 µM (top of the series) unless noted. In outline: as §2

Records with an inconclusive call do not appear. Activity calls are given as the source filed them. Unless noted, how the calls were made is not given here.

Consider `CC(C)n1c(C=C[C@H](O)C[C@H](O)CC(=O)O)c(-c2ccc(F)cc2)c2ccccc21`, for which the cell viability, % of control (lower = more cytotoxic) in test [1] was 9.81%. In addition, the viability (% of control) in test [2] turned out to be 66.9%. Further, the Potency result in test [3], in [4] and in test [8] was “inactive” throughout. For the same compound, the Potency in [5] was 3.32 µM (active); in test [6], 9.35 µM (active); in [7], 2.35 µM (active).

`Cc1cc(-c2ncc(CC(=O)Nc3ccc(-c4cnccn4)cn3)cc2C)ccn1`: the parasite growth remaining, % of DMSO control (lower = more inhibition) in test [9] worked out at 87.9%. Also, in test [10], the growth, % of control turned out to be 52.1%. Also, the cell viability, % of control (lower = more cytotoxic) in test [1] was found to be 267%. Further, the viability (% of control) in [2] came out at 97%. For the same compound, the Potency entry in [3] and in [4] was “inactive” in each case. For the same compound, the Potency is 16.6 µM (active) in test [11] and 23.5 µM (active) in test [7].

`CCCCCCCCCCCCCCCC(=O)O[C@H]1[C@@H](O)[C@@H](O)[C@@H]([C@H](NC(=O)[C@@H]2C[C@@H](CCC)CN2C)[C@H](C)Cl)O[C@@H]1SC` returned a parasite growth, % of DMSO control in test [12] of 31.4%. For the same compound, the parasite growth remaining, % of DMSO control (lower = more inhibition) in test [9] is 11%. The parasite growth, % of control (lower = inhibition) in [13] was 20.4%. For the same compound, the cell viability, % of control (lower = more cytotoxic) in test [1] was 218%. The viability (% of control) in test [2] was 94.5%. Further, the Potency result in test [3], in test [4] and in test [11] was “inactive” throughout.

`CO[C@H]1/C=C\O[C@@]2(C)Oc3c(C)c(O)c4c(O)c(c5c(nc6cc(C)ccn65)c4c3C2=O)NC(=O)C(C)=CC=C[C@H](C)[C@H](O)[C@@H](C)[C@@H](O)[C@@H](C)[C@H](OC(C)=O)[C@H]1C` gave a parasite growth, % of DMSO control in [12] of 11%. The parasite growth remaining, % of DMSO control (lower = more inhibition) in [9] came to 31.8%. In addition, in test [1], the cell viability, % of control (lower = more cytotoxic) stood at 4.46%. For the same compound, the viability (% of control) in [2] came to 32.4%. Also, the Potency result in test [3], in test [4] and in test [11] was “inactive” each time.

`C[C@@H]1CC=CC=CC=CC=C[C@@H](O[C@@H]2O[C@H](C)[C@@H](O)[C@H](N)[C@H]2O)C[C@@H]2O[C@](O)(C[C@@H](O)C[C@@H]3O[C@@H]3C=CC(=O)O1)C[C@H](O)[C@@H]2C(=O)O`: in test [12], the parasite growth, % of DMSO control amounted to 46.3%. Further, the parasite growth remaining, % of DMSO control (lower = more inhibition) in test [9] is 67%. Also, the parasite growth, % of control (lower = inhibition) in [13] amounted to 59%. The growth, % of control in test [10] is 52.6%. In [1], the cell viability, % of control (lower = more cytotoxic) turned out to be 186%. Besides, the viability (% of control) in [2] was 110%. The Potency entry in test [3] and in [4] was “inactive” throughout. Further, the Potency in test [11] was 7.43 µM (active).

In test [12], `CC(C)(CO)[C@@H](O)C(=O)NCCC(=O)O` had a parasite growth, % of DMSO control of 92.1%. The parasite growth remaining, % of DMSO control (lower = more inhibition) in [9] was determined as 101%. The parasite growth, % of control (lower = inhibition) in [13] came out at 114%. The same compound showed a growth, % of control in [10] of 102%. Also, in [1], the cell viability, % of control (lower = more cytotoxic) came to 85%. Moreover, the viability (% of control) in [2] amounted to 107%. In addition, the Potency result in [3] and in test [4] was “inactive” in each case. Moreover, the Potency in test [11] was 20.9 µM (active).

For the compound `CN1CCC[C@H]1CCO[C@](C)(c1ccccc1)c1ccc(Cl)cc1`, the parasite growth, % of DMSO control in test [12] stood at 12.4%. In test [9], the parasite growth remaining, % of DMSO control (lower = more inhibition) stood at 13.4%. Moreover, in test [13], the parasite growth, % of control (lower = inhibition) came out at 23.9%. In [10], this compound gave a growth, % of control of 10.3%. Moreover, the cell viability, % of control (lower = more cytotoxic) in test [1] was 77.3%. Also, in test [2], the viability (% of control) came to 50.8%. Moreover, the Potency entry in [3] and in [4] was “inactive” in each case. Moreover, in test [11], the Potency was 20.9 µM (active).

Values taken from PubChem BioAssay (NCATS).
